# Several values for one entry are separate records, joined by “and”; a condition that tells them apart may be missing. Identical values can stand only once. Out of some 190,000 compounds screened, about 6,900 (3.6%) were called active. No stated cut-off is given here; in the data, active means inhibition above about 50%; inactive means the rest. What follows is part of a selection rich in actives, with near analogues and random picks from the rest. A structure can be active in one record and inactive in another.
# Target: Huntingtin (Homo sapiens) (UniProt P42858)
# Sequence (P42858 whole entry, looked up, stated change not applied): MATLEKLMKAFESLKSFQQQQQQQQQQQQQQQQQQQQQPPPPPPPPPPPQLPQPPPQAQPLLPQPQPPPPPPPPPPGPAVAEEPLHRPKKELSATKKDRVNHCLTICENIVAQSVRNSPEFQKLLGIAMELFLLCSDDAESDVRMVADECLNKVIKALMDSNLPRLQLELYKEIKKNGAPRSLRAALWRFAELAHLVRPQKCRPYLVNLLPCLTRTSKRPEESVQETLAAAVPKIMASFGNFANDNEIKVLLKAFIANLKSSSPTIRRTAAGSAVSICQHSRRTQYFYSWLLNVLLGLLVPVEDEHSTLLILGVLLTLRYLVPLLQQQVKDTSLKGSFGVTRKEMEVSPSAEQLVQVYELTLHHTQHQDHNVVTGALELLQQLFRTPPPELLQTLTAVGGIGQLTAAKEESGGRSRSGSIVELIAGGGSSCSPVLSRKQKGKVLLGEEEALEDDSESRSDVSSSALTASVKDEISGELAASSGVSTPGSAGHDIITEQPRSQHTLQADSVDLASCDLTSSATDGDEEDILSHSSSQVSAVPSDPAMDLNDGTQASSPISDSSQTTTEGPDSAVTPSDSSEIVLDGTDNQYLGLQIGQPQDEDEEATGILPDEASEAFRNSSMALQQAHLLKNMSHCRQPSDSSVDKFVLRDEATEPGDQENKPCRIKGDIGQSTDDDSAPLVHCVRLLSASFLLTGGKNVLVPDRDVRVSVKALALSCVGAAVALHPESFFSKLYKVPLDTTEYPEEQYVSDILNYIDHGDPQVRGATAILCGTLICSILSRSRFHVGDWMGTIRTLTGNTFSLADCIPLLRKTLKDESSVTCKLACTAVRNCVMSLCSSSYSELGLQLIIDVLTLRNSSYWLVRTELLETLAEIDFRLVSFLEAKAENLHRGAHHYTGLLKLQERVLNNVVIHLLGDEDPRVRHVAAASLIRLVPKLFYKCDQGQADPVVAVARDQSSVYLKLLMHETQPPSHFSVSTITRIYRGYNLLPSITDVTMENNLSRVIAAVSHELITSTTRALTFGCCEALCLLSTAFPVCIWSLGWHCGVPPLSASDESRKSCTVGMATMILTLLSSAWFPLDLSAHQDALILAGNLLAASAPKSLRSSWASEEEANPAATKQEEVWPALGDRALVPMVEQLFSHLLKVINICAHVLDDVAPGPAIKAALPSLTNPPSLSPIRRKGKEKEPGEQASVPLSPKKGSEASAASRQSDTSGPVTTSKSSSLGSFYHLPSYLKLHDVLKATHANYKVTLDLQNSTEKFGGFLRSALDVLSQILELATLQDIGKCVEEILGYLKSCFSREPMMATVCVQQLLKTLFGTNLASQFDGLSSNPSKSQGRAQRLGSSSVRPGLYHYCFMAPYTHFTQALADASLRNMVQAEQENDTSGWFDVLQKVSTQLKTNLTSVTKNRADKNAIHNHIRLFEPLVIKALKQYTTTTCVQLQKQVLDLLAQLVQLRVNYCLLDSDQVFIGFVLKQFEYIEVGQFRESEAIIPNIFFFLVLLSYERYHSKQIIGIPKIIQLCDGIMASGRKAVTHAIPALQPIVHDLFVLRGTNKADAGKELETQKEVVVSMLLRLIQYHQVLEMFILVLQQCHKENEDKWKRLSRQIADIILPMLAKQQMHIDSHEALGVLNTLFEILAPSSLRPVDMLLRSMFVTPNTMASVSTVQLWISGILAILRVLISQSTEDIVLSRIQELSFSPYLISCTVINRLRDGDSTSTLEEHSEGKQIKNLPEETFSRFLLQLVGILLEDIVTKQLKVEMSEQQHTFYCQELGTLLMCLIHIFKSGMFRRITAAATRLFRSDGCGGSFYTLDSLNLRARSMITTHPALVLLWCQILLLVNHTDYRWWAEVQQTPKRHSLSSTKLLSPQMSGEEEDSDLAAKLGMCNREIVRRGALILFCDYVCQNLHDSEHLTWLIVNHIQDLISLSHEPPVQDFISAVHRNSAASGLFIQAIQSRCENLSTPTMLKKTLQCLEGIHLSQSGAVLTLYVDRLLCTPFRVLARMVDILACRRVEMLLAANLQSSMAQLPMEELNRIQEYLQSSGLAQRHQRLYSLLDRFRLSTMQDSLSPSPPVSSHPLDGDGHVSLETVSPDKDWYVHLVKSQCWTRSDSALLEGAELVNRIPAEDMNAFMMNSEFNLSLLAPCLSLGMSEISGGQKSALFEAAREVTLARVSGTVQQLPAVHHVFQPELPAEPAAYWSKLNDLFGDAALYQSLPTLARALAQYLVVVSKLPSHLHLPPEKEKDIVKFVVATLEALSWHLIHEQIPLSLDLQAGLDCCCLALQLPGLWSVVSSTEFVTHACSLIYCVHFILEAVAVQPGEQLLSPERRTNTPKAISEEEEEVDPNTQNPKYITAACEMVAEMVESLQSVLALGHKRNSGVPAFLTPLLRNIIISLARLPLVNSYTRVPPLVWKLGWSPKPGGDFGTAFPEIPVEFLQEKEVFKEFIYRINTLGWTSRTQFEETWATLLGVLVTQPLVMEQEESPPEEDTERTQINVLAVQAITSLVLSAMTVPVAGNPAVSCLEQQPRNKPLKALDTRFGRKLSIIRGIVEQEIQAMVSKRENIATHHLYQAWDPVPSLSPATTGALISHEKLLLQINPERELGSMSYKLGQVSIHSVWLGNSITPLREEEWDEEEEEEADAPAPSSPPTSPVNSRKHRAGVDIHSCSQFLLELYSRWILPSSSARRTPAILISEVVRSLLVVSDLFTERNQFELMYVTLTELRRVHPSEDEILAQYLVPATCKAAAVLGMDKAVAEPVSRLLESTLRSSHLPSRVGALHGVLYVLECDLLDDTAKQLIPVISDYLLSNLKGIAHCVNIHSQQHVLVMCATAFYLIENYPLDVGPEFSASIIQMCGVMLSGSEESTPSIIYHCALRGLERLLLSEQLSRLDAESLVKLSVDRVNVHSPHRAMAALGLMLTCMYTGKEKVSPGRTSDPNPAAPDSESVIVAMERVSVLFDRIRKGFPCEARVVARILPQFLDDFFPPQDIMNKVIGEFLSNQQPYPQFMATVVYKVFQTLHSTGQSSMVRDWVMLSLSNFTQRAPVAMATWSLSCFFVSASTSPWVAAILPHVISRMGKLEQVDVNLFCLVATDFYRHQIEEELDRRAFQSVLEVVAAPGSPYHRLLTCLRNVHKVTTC
# Assay: mutant huntingtin-calmodulin interaction inhibitors – biochemical, AlphaScreen, primary screen (AID 1671202);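 further: 0% = both proteins with DMSO and 100% = one protein alone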
# Conditions: AlphaScreen His-mHTT/GST-CaM binding, luminescence; at 15 µM, stronger effect = higher value
row,SMILES,inhibition
1,COc1ccc(C2CC(=O)Oc3ccc(C(C)(C)C)cc32)cc1 (centres undefined),-22.8% (inactive)
2,CC(C)(C)CC(=O)N1CC(C(=O)NC2CC2)C(c2ccc(F)cc2)C1 (centres undefined),-0.9% (inactive)
3,COCCn1ccc2c(OCC(=O)Nc3cccc([N+](=O)[O-])c3)cccc2c1=O,-19% (inactive)
4,CCN1CCC2(CC1)N=C(c1ccccc1O)CC(c1ccc(C)cc1)N2 (centres undefined),51.5% (active)
5,COc1cc(OC)c(OC)cc1C=Nc1ccccc1C(=O)O,5.4% (inactive)
6,CC(C)CC(=O)N1CCc2ccccc2C1,-9.1% (inactive)
7,Clc1ccc(Cl)c(-c2ccc(CNC3CC3)o2)c1,-25.6% (inactive)
8,O=C(NCC(c1cccs1)N1CCOCC1)C(=O)Nc1ccon1 (centres undefined),-10.7% (inactive)
9,CCOC(=O)c1ccc(Oc2coc3c4c(ccc3c2=O)OCN(C2CCS(=O)(=O)C2)C4)cc1 (centres undefined),6.6% (inactive)
10,CCOc1cccc2c1OC(c1cccc(OC)c1OC)N1N=C(c3ccc(C)o3)CC21 (centres undefined),67% (active)
11,CCCCN(C)C(=O)C1CCCN(c2ncccc2-c2noc(C3CCC3)n2)C1 (centres undefined),23.9% (inactive)
12,CN(C)c1ccc(CN2CCc3nc(N4CCN(c5ccccc5F)CC4)ncc3C2)cc1,39.9% (inactive)
13,Cn1c(COc2ccc(Cl)cc2)nc2ccccc2c1=O,61.9% (active)
14,C=CCNC(=O)c1c(F)ccc(S(=O)(=O)N2CCCCCC2)c1F,-7% (inactive)
15,Cc1nn2cc(-n3cc([N+](=O)[O-])cn3)cnc2c1[N+](=O)[O-],-2.97% (inactive)
16,COc1ccc(CN2CCc3nc(N4CCN(c5ncccn5)CC4)ncc3C2)cc1OC,55.5% (active)
17,CCc1onc(C)c1C1CCCN1C(=O)c1nn(C)cc1Cl (centres undefined),-0.93% (inactive)
18,CCN(CC)CCC(c1cc(OC)c(OC)c(OC)c1)c1c(OC)cc(OC)c2c(-c3ccccc3)cc(=O)oc12 (centres undefined),-4.8% (inactive)
19,Nc1nc(-c2cc3cc(Br)cc(Br)c3oc2=O)cs1,-7% (inactive)
20,CCCNC(=O)Cc1cn(C)c2ncccc12,-16.2% (inactive)

row,SMILES,inhibition
1,C#CCOc1ccc(/C=C2\NC(=O)N(CC(=O)Nc3cccc(C)c3)C2=O)cc1OC,3% (inactive)
2,COc1ccccc1C(=O)Nc1nc2n(n1)C(c1ccccc1)C=C(c1ccc(Cl)cc1)N2 (centres undefined),51% (active)
3,O=C(Nc1ccc(Cl)c(C(=O)O)c1)c1ncn[nH]1,18.5% (inactive) and 57% (active)
4,O=C(CN1N=C(c2ccccc2)CCC1=O)NCCc1ccc(Cl)cc1,29% (inactive)
5,COc1cc(OC)c(OC)cc1/C=C1/CC/C(=C\c2cc(OC)c(OC)cc2OC)C1=O,23% (inactive)
6,CCc1cccc(NS(=O)(=O)c2ccccc2[N+](=O)[O-])c1,10.6% (inactive)
7,CCOC(=O)C1CCCN(CC(O)COC2CC3CCC2(C)C3(C)C)C1 (centres undefined),6.9% (inactive)
8,Cc1c(NC(=O)c2c([N+](=O)[O-])cnn2C)c(=O)n(-c2ccccc2)n1C,-3% (inactive)
9,Cc1cccc(-n2nnc(C(=O)NCCN3CCCC3)c2N)c1,2% (inactive)
10,COc1cc2c(cc1OC)C(C(=O)O)C(c1cccc([N+](=O)[O-])c1)N(C)C2=O (centres undefined),0% (inactive)
11,O=C(Nc1cccc(NC(=O)c2ccccc2Cl)c1)c1ccccc1Cl,1% (inactive)
12,O=C(COc1ccc(Br)cc1)Nc1ccccc1C(F)(F)F,-57% (inactive)
13,CC(C)c1c(C2CCN(C(=O)c3cccc(F)c3)CC2)noc1N,-1.9% (inactive)
14,CCN(CC)CCC(c1ccc2c(c1)OCO2)c1c(OC)cc(OC)c2c(-c3ccccc3)cc(=O)oc12 (centres undefined),101% (active)
15,CCCNC(=O)C1CCN(c2nc3ccsc3c(=O)n2Cc2ccccc2)CC1,-1.4% (inactive)
16,CCN(CC)CCNC(=O)c1cn(C2CCCCC2)c(=O)c2c1c1ccccc1n2C,6% (inactive)
17,O=C(Nc1nnc(Cc2cccs2)o1)c1ccc(Cl)cc1Cl,6% (inactive)
18,Cc1ccc(C(=O)N2CCc3sc(C(=O)NCc4ccco4)cc3C2)cc1,13.6% (inactive)
19,O=C(C1CCN(S(=O)(=O)c2ccc3[nH]c4c(c3c2)CCCCC4)CC1)N1CCCC1,56.3% (active)
20,COc1cccc(C=C2Oc3c(ccc(O)c3CN3CCN(C)CC3)C2=O)c1,18.1% (inactive)

row,SMILES,inhibition
1,Cc1ccc(-c2nnc(C(=O)c3ccccc3)o2)cc1,0.5% (inactive)
2,CN1CCN(c2nc3c(c(=O)[nH]c(=O)n3C)n2CC(=O)c2ccc(Cl)cc2)CC1,-4% (inactive)
3,CN(C)c1ccc(Nc2nc(-c3ccc(Cl)cc3)cs2)cc1,57.2% (active)
4,CCC(C)NC(=O)c1cc2nc(-c3ccc(Cl)cc3)cc(C(F)(F)F)n2n1 (centres undefined),-6% (inactive)
5,O=S(=O)(NCCc1ccc(F)cc1)c1ccc(F)cc1,-3.6% (inactive)
6,O=C(c1cccs1)N1CC(c2nc(-c3ncccn3)no2)C1,-5.2% (inactive)
7,CCOc1cc(C=C2C(=O)OC(C)(c3ccccc3)OC2=O)ccc1O (centres undefined),7% (inactive)
8,O=C(CCc1ccccc1)N1N=C(c2cccc([N+](=O)[O-])c2)CC1(O)C(F)(F)F (centres undefined),26% (inactive)
9,O=C(NCc1ccncc1)C1CC(=O)N(Cc2ccccc2F)C1 (centres undefined),3.4% (inactive)
10,Cn1cc(C2=CCN(S(=O)(=O)c3cccc(Cl)c3)CC2)c2cccnc21,0.52% (inactive)
11,CCn1c(=NC(=O)c2ccc(S(=O)(=O)N(C)C)cc2)sc2cc(F)ccc21,3% (inactive)
12,O=C(CN1C(=O)CCC1=O)N1CCC(Oc2nc3ccc(F)cc3s2)CC1,-3.4% (inactive)
13,COc1cc(C=O)cc(Br)c1OCc1ccccn1,-0.1% (inactive)
14,CCN(CC)C(=O)C1CCN(c2nc3ccc(-c4ccc(OC)cc4)nc3s2)CC1,66.8% (active)
15,O=C1OC(c2ccc(Cl)cc2Cl)=N/C1=C\c1ccc(F)cc1,2% (inactive)
16,CC(=O)Nc1nonc1N1C(=N)S/C(=C\c2ccc(-c3cccc(F)c3)o2)C1=O,57% (active)
17,CCC(C)NC(=O)c1cn(CC(C)C)c(=O)c2c1c1ccccc1n2C (centres undefined),-2% (inactive)
18,O=C(CSc1nc2[nH]ncc2c(=O)n1-c1ccccc1)c1ccc(Cl)c(Cl)c1,48% (inactive)
19,O=C(Nc1c2c(nn1-c1ccc(Cl)cc1)CSC2)c1cccc([N+](=O)[O-])c1,-9% (inactive)

# Reference: PubChem BioAssay AID1671202 (University of Kansas High Throughput Screening Laboratory, 2021)
